# Data taken from the supplement of paper PMC4466140.
# B1: unnamed (peptide)
# chain: NPLPKEPRLPKRKVA
# Target: CaNbp2
# Test: SPOT peptide array binding signal intensity (averaged, normalized) (arbitrary units (background-subtracted, floor 0; scale differs between SH3 domains)); higher = stronger binding of the SH3 domain to the peptide
# Summary of the method: (§1)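 Binding signal is given in arbitrary units that differ between domains and is the normalized, background-subtracted spot intensity averaged across replicates. Each GST-SH3 fusion from one of four yeast species was made in E. coli BL21(DE3), purified on glutathione Sepharose and incubated at 10 μg/ml overnight at 4°C on cellulose-bound synthetic 15-mer peptides in which cysteines were replaced by serines. Detection used anti-GST antibody, an HRP anti-mouse secondary and luminol, followed by imaging and Genespotter quantification.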
row,Binder,SPOT peptide array binding signal intensity
1,B1,112

# Target: CaRvs167
# Test: as above
# Summary of the method: as §1
row,Binder,SPOT peptide array binding signal intensity
1,B1,303

# Target: CaRvs167-3
# Test: as above
# Summary of the method: as §1
row,Binder,SPOT peptide array binding signal intensity
1,B1,4.5

# Target: CaSho1
# Test: as above
# Summary of the method: as §1
row,Binder,SPOT peptide array binding signal intensity
1,B1,60

# Target: CaSla1-D1-D2
# Test: as above
# Summary of the method: as §1
row,Binder,SPOT peptide array binding signal intensity
1,B1,1220

# Target: CaSla1-D3
# Test: as above
# Summary of the method: as §1
row,Binder,SPOT peptide array binding signal intensity
1,B1,6

# Target: ScAbp1
# Test: as above
# Summary of the method: as §1
row,Binder,SPOT peptide array binding signal intensity
1,B1,147

# Target: ScBbc1
# Test: as above
# Summary of the method: as §1
row,Binder,SPOT peptide array binding signal intensity
1,B1,168

# Target: ScBem1-D1
# Test: as above
# Summary of the method: as §1
row,Binder,SPOT peptide array binding signal intensity
1,B1,12.5

# Target: ScBzz1-D1
# Test: as above
# Summary of the method: as §1
row,Binder,SPOT peptide array binding signal intensity
1,B1,81

# Target: ScBzz1-D2
# Test: as above
# Summary of the method: as §1
row,Binder,SPOT peptide array binding signal intensity
1,B1,56.5

# Target: ScCyk3
# Test: as above
# Summary of the method: as §1
row,Binder,SPOT peptide array binding signal intensity
1,B1,3

# Target: ScFus1
# Test: as above
# Summary of the method: as §1
row,Binder,SPOT peptide array binding signal intensity
1,B1,42

# Target: ScHof1
# Test: as above
# Summary of the method: as §1
row,Binder,SPOT peptide array binding signal intensity
1,B1,1.25

# Target: ScHse1
# Test: as above
# Summary of the method: as §1
row,Binder,SPOT peptide array binding signal intensity
1,B1,337

# Target: ScLsb1
# Test: as above
# Summary of the method: as §1
row,Binder,SPOT peptide array binding signal intensity
1,B1,29.5

# Target: ScLsb2
# Test: as above
# Summary of the method: as §1
row,Binder,SPOT peptide array binding signal intensity
1,B1,≤ 0

# Target: ScLsb3
# Test: as above
# Summary of the method: as §1
row,Binder,SPOT peptide array binding signal intensity
1,B1,3820

# Target: ScLsb4
# Test: as above
# Summary of the method: as §1
row,Binder,SPOT peptide array binding signal intensity
1,B1,1350

# Target: ScMyo3
# Test: as above
# Summary of the method: as §1
row,Binder,SPOT peptide array binding signal intensity
1,B1,≤ 0

# Target: ScMyo5
# Test: as above
# Summary of the method: as §1
row,Binder,SPOT peptide array binding signal intensity
1,B1,≤ 0

# Target: ScNbp2
# Test: as above
# Summary of the method: as §1
row,Binder,SPOT peptide array binding signal intensity
1,B1,41

# Target: ScPex13
# Test: as above
# Summary of the method: as §1
row,Binder,SPOT peptide array binding signal intensity
1,B1,58.2

# Target: ScRvs167
# Test: as above
# Summary of the method: as §1
row,Binder,SPOT peptide array binding signal intensity
1,B1,1460

# Target: ScSho1
# Test: as above
# Summary of the method: as §1
row,Binder,SPOT peptide array binding signal intensity
1,B1,286

# Target: ScSla1-D1-D2
# Test: as above
# Summary of the method: as §1
row,Binder,SPOT peptide array binding signal intensity
1,B1,546

# Target: ScSla1-D3
# Test: as above
# Summary of the method: as §1
row,Binder,SPOT peptide array binding signal intensity
1,B1,4.5

# Target: SpAbp1-D1
# Test: as above
# Summary of the method: as §1
row,Binder,SPOT peptide array binding signal intensity
1,B1,86

# Target: SpBbc1
# Test: as above
# Summary of the method: as §1
row,Binder,SPOT peptide array binding signal intensity
1,B1,4.25

# Target: SpBzz1-D1
# Test: as above
# Summary of the method: as §1
row,Binder,SPOT peptide array binding signal intensity
1,B1,356

# Target: SpBzz1-D2
# Test: as above
# Summary of the method: as §1
row,Binder,SPOT peptide array binding signal intensity
1,B1,2.5

# Target: SpCyk3
# Test: as above
# Summary of the method: as §1
row,Binder,SPOT peptide array binding signal intensity
1,B1,≤ 0

# Target: SpHof1
# Test: as above
# Summary of the method: as §1
row,Binder,SPOT peptide array binding signal intensity
1,B1,120

# Target: SpHof1-2
# Test: as above
# Summary of the method: as §1
row,Binder,SPOT peptide array binding signal intensity
1,B1,262

# Target: SpHof1-3
# Test: as above
# Summary of the method: as §1
row,Binder,SPOT peptide array binding signal intensity
1,B1,464

# Target: SpHse1
# Test: as above
# Summary of the method: as §1
row,Binder,SPOT peptide array binding signal intensity
1,B1,198

# Target: SpLsb1
# Test: as above
# Summary of the method: as §1
row,Binder,SPOT peptide array binding signal intensity
1,B1,16

# Target: SpLsb4
# Test: as above
# Summary of the method: as §1
row,Binder,SPOT peptide array binding signal intensity
1,B1,7280

# Target: SpMyo1
# Test: as above
# Summary of the method: as §1
row,Binder,SPOT peptide array binding signal intensity
1,B1,≤ 0

# Target: SpNbp2
# Test: as above
# Summary of the method: as §1
row,Binder,SPOT peptide array binding signal intensity
1,B1,27

# Target: SpPex13
# Test: as above
# Summary of the method: as §1
row,Binder,SPOT peptide array binding signal intensity
1,B1,15

# Target: SpRvs167
# Test: as above
# Summary of the method: as §1
row,Binder,SPOT peptide array binding signal intensity
1,B1,1700

# Target: SpSla1-D1-D2
# Test: as above
# Summary of the method: as §1
row,Binder,SPOT peptide array binding signal intensity
1,B1,≤ 0

# Target: SpSla1-D3
# Test: as above
# Summary of the method: as §1
row,Binder,SPOT peptide array binding signal intensity
1,B1,15
